# Only some compounds are listed: those with a hit (about 1.1% of all), similar ones and a draw of the others.
# PfHsp40 yeast: restores yeast growth despite PfHsp40 toxicity | S. cerevisiae expressing PfHsp40, growth rescue, ATP luminescence | growth rescue, % at 12.5 µM | 340,000 tested, 0.68% active; in the data active means growth rescue above about 28%, passing the limit was not always enough; inconclusive means no clear call, values can overlap the other calls;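 further: yeast W303a lacking pdr1 and pdr3 grown in galactose medium; growth measured after three days at 30 °C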
# BioA inh: inhibitors of Mycobacterium tuberculosis BioA enzyme | purified M. tuberculosis BioA enzyme, plate reader | inhibition, % at 9.99 µM | 360,000 tested, 0.096% active; in the data active means inhibition above about 40%; inconclusive means no clear call, values can overlap the other calls
# TcdB GH inh: blocks C. difficile toxin B glycohydrolase activity; P18177; TcdB glycohydrolase enzymatic assay, plate reader; inhibition, % at 9.99 µM; 350,000 tested, 0.24% active; AID 652162; in the data active means inhibition above about 10%
# PrP 5UTR inh: inhibition of PrP 5' UTR reporter expression; cell-based PrP 5' UTR mRNA reporter, plate reader; inhibition, % (no concentration beside the values); 340,000 tested, 0.35% active; in the data active means inhibition above about 52%; further: 0 = median of the neutral control wells
# FadD28 binding: blocks FadD28 binding to the bisubstrate probe | 360,000 tested, 0.22% active | AID 588549 | fluorescence polarization | inhibition, % at 12.5 µM; in the data active means inhibition above about 8.5%, passing the limit was not always enough; inconclusive means no clear call, values can overlap the other calls
# PrP UTR cherry: prion 5' UTR mRNA inhibition, cherry-pick retest; shares compounds with PrP 5UTR inh; cell-based prion protein 5' UTR reporter, plate reader; inhibition, % at 2.5 µM; 1,100 tested, 48% active; in the data active means inhibition above about 54%; inconclusive means no clear call, values can overlap the other calls
# Active calls of the source: *; ? = inconclusive; . = no result shown; ! = not confirmed by another sample.
SMILES,PfHsp40 yeast,BioA inh,TcdB GH inh,PrP 5UTR inh,FadD28 binding,PrP UTR cherry
CC(C)=CCC[C@](C)(O)C1CC[C@]2(C)C1C(O)CC1[C@@]3(C)CCC(O)C(C)(C)C3C(O[C@@H]3OC(CO)C(O)C(O)C3O[C@@H]3OC(C)C(O)C(O)C3O)C[C@]12C (some centres undefined),-1.8,0.3,1.1,-6.4,-1.4,.
CC1OC(OC2C(O)CC(OC3C(O)CC(OC4CCC5(C)C(CCC6C5CCC5(C)C(C7=CC(=O)OC7)C(O)CC65O)C4)OC3C)OC2C)CC(O)C1O (centres undefined),1.4,.,1.6,93.7*,-0.5,85.9*
O=C(NCC1CC1)[C@H]1[C@H](CO)[C@H]2Cn3c(ccc(-c4ccncc4)c3=O)[C@@H]1N2CC1CC1,.,-0.2,0.9,.,.,.
COC(=O)CNC(=O)C12CC3CC(C1)CC(c1ccc(C)cc1)(C3)C2,3.7,7.6,2.1,77.8*,-4.0,-25.6
Cc1cc(C(=O)CSc2nnc3ccccn23)c(C)n1-c1ccccc1,-1.7,.,.,66.8*,-1.0,84.7*
COC(=O)c1[nH]c2c(c1C)C(=O)CC(c1cccc(OC)c1)C2 (centres undefined),-0.9,0.7,0.4,74.4*,-2.9,87.9*
NC1=C(Cl)C(=O)c2ccc(S(N)(=O)=O)cc2C1=O,-1.2,2.8,0.0,95.5*,0.7,96.4*
O=C(Nc1cccc2ncccc12)c1cccnc1,-1.8,7.6,.,73.5*,-1.9,0.5
Cc1cccc2cc(C#N)c(SCC(=O)N3CC(=O)Nc4ccccc43)nc12,-0.1,-0.3,.,63.7*,-2.0,80.6*
CCCNC(=O)c1ccc2c(=O)c(O)c(-c3cccc(Br)c3)[nH]c2c1,182.2*,-1.5,1.1,56.0*,-3.1,?
O=C1CC(SC(=NCc2ccc3c(c2)OCO3)Nc2ccccc2)C(=O)N1 (centres undefined),4.3,-3.3,.,73.4*,-2.3,-15.2
CCOC(=O)/C(C#N)=N/Nc1ccc(S(=O)(=O)N2CCc3ccccc32)cc1,1.7,.,.,-19.7,-0.5,.
N[C@@H](Cc1ccccc1)C(=O)N1C[C@H]2C[C@@H](C1)c1cccc(=O)n1C2,0.0,-0.3,-2.5,67.1*,0.0,-11.8
CN1c2ccc(-c3cccc(C#N)c3)cc2[C@@H]2[C@@H](CCN2C(=O)CC2CC2)[C@H]1CO,.,14.5,.,.,.,.
CCOc1ccc(NC(=O)c2cc(S(=O)(=O)N3CCOCC3)cn2C)cc1,0.0,-2.1,-7.5,50.7*,0.6,27.6
COc1ccccc1CCc1nnc(CCC(=O)N(C)Cc2cccc3ncccc23)o1,0.3,.,-0.2,57.7*,0.1,-25.7
COc1ccc(-c2cc(-c3ccccc3O)[nH]n2)cc1,22.5,.,.,-70.8,-0.8,.
O=C(Nc1nnc(SCc2ccc(F)cc2)s1)c1cccnc1Cl,-1.3,5.2,-0.6,-9.9,-0.1,.
Cc1cc(C(=O)COC(=O)c2ccccc2O)c(C)n1CC1CCCO1 (centres undefined),-0.6,-0.9,2.8,88.9*,-1.4,90.0*
Cc1cccc2sc(NC(=O)c3cccc(S(=O)(=O)N4CCc5ccccc54)c3)nc12,0.7,.,.,-23.7,0.7,.
Cc1csc2nc(CCNS(=O)(=O)c3ccc4c(c3)OCCO4)cn12,-1.4,-0.1,-0.1,-25.3,-3.1,.
CCCNC(=O)c1ccc2c(=O)c(O)c(C)[nH]c2c1,0.6,-2.7,-4.8,-10.2,-4.4,.
COc1ccc(S(=O)(=O)N(C)C[C@@H]2Oc3cc(C4=CCCC4)ccc3S(=O)(=O)N([C@H](C)CO)C[C@@H]2C)cc1,.,0.0,-2.3,.,.,.
CN(C)c1cccc(C(=O)OCC(=O)N(Cc2ccccc2)C2CCS(=O)(=O)C2)c1 (centres undefined),0.7,0.0,0.4,59.5*,0.2,-5.3
Oc1ccc(N=Nc2c(O)ccc3ccccc23)cc1,4.7,-1.9,0.6,-16.7,1.0,.
COCC#Cc1ccc([C@H]2[C@H]3CN(C(=O)c4cccnc4)CC(=O)N3[C@H]2CO)cc1,.,.,1.3,.,.,.
COc1ccc(OC)c(NS(=O)(=O)c2ccc(N3CCCC3=O)cc2)c1,-0.9,0.0,.,59.6*,-0.8,90.0*
Nc1c(Cl)ncnc1N/N=C/c1ccnc2ccccc12,-0.1,4.2,.,-3.3,1.2,.
C[C@@H]1CN([C@@H](C)CO)C(=O)c2cccc(NS(=O)(=O)c3cn(C)cn3)c2O[C@@H]1CN(C)C(=O)Nc1ccc(C(F)(F)F)cc1,.,-0.1,3.2,.,.,.

# High-throughput results as filed in PubChem BioAssay.
